Screens deposited in PubChem BioAssay by The Scripps Research Institute Molecular Screening Center.
UHRF1 binding: human UHRF1 methylated DNA binding inhibitors | hit rate 0.75% among 370,000 | UHRF1 binding to methylated oligo, TR-FRET | inhibition, % at 4.4 µM | Q96T88 | AID 687016; in the data active = inhibition above about 21%;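 note: UHRF1 SRA domain binding a hemimethylated CpG hairpin DNA probe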
PRMT1 inh: inhibitors of human PRMT1. hit rate 1.3% among 370,000. inhibition, % at 2.79 µM. AID 652257. recombinant PRMT1, activity-based probe fluorescence polarization. Q99873;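 active = inhibition above about 21% made by adding two undisclosed values, limit read from the data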
Target sequence (Q99873 whole entry, looked up): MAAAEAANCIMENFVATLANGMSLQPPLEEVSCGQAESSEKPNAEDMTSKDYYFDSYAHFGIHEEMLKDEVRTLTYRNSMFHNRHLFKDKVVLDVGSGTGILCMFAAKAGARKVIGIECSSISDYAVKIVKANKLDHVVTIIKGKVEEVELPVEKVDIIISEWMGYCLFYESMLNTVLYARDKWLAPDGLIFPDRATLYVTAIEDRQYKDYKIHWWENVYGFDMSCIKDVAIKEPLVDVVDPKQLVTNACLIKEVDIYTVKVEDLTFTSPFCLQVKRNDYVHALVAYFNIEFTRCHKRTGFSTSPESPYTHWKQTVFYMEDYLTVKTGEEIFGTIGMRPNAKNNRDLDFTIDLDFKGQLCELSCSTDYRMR
LEDGF integ inh: blocks HIV-1 LEDGF/p75-dependent DNA integration; TR-FRET IN-LEDGF/p75 DNA integration, Eu/Cy5; inhibition, % at 3.7 µM; hit rate 0.64% among 370,000;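 active = inhibition above the screen-wide mean plus 3 SD, cut at about 13% in these data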;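 note: signal is the Cy5 over europium emission ratio at 671 and 618 nm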
MBD2 inh: inhibitors of human MBD2 binding to methylated oligonucleotide | TR-FRET | Q9UBB5 | hit rate 0.31% among 370,000 | inhibition, % at 4.4 µM; in the data active = inhibition above about 13%
Hits are given with their value; – = inactive. In the library only some 2.5% were active in any assay of this set; here they are far more common.

SMILES | UHRF1 binding | PRMT1 inh | LEDGF integ inh | MBD2 inh
CC(=O)Nc1ccc(S(=O)(=O)Nc2nc3ccccc3nc2Nc2cccc(O)c2)cc1 | – | – | – | –
COc1ccccc1C1CC(=O)Nc2cc(C)c(C)cc21 (stereo not given) | – | – | – | –
CN(C)CCCn1c(SCC(=O)N2CC(=O)Nc3ccccc32)nc2ccccc2c1=O | – | 21 | – | –
Cc1n[nH]c(C)c1S(=O)(=O)N1CCC(C(=O)O)CC1 | 21 | – | – | –
O=C(O)c1cccc(Cn2c(Cl)c(/C=N/NC(=O)c3ccco3)sc2=O)c1 | – | – | – | –
CCn1nc(C)cc1-c1nnc(SCC(=O)Nc2ccccc2)n1CCCOC | – | – | – | –
COC(=O)[C@@]12C[C@@H](CC(=O)NCCC(C)C)C(=O)N(Cc3ccccc3)C1=CCC(C)(C)C2 | – | – | – | –
COc1cccc(C(=O)NCCS(=O)(=O)NC(C)CCc2ccccc2)c1 (stereo not given) | – | – | – | –
C[C@H]1c2cccc(O)c2C(O)=C2C(=O)C3(O)C(O)=C(C(N)=O)C(=O)[C@@H](N(C)C)[C@@H]3[C@@H](O)[C@@H]21 (stereo not given in full) | – | – | – | –
CNC(=O)c1c(C)[nH]c(=S)c(C#N)c1-c1ccco1 | – | 34 | – | –
CCN(CC)C(=O)[C@H]1C[C@H](CC(=O)NCCc2ccccn2)C(=O)N2CCc3c([nH]c4cc(CCC(=O)N(C)C)ccc34)[C@]12C | 21 | – | – | –
O=C(c1ccc(S(=O)(=O)N2CCCCCC2)cc1)N1CCN(c2ccccc2F)CC1 | – | – | – | –
Cc1[nH]c2ccccc2c1CN1CCc2ccccc2C1 | 21 | – | – | 14
CN(Cc1ccccc1)C(=O)c1ccc(NC(=O)Cc2cccc(NC(=O)C3CCCN(C(=O)C4CCC4)C3)c2)cc1 (stereo not given) | – | – | – | –
COc1cc2c(cc1OC)C(SC)=NC1(CCCC1)C2 | 27 | – | – | –
O=C(CCl)N1CCN(CC(=O)N2CCCC2)CC1 | 21 | – | – | –
CCOC(=O)/C(C#N)=C/c1cc2cc(C)c(C)cc2nc1Cl | – | – | – | –
CC[C@H](NC(=O)/C=C/[C@H]1O[C@@H](n2cc(C)c(=O)[nH]c2=O)C[C@@H]1O)c1ccccc1 | – | – | – | –
O=C1NC(=O)C(CC(=O)N(Cc2cccs2)C2(C(=O)NC3CCCC3)CCCCC2)N1 (stereo not given) | 23 | – | – | –
CSc1ccc(C(=O)c2[nH]c(=O)[nH]c2C)cc1 | – | – | – | –
COc1ccc2c(c1)c(=O)oc1cc(OCC(=O)N3CCc4ccccc4C3)ccc12 | 39 | – | – | 21
O=C1CC(c2ccccc2)CC(O)=C1C=NC1CCCCC1 (stereo not given) | – | – | – | –
CCOC(=O)c1cc2c(ccn2C)n1Cc1ccc(Cl)cc1 | – | – | – | –
Cc1ccc(NC(=O)N/C=C/c2ccco2)cc1 | – | – | 14 | –
CCC(C(=O)OCc1csc(CC(=O)Nc2ccccc2C)n1)c1ccccc1 (stereo not given) | – | – | – | –
SMILES | UHRF1 binding | PRMT1 inh | LEDGF integ inh | MBD2 inh
CCCCCNC(=O)C(c1ccc(C(F)(F)F)cc1)n1c(=O)c(-c2ccco2)nc2ccccc21 (stereo not given) | 21 | 25 | – | –
CN(C(=O)COC(=O)/C=C/c1cccc([N+](=O)[O-])c1)C1CCS(=O)(=O)C1 (stereo not given) | – | – | – | –
COc1cc(OC)c(NS(=O)(=O)c2cccc(C(=O)OCC(=O)NCC3CCCO3)c2)cc1Cl (stereo not given) | – | – | – | –
CCN(CC(=O)NCc1cccs1)C(=O)c1ccc(-c2ccc(F)cc2)o1 | – | 24 | – | –
NS(=O)(=O)c1ccc(N/C=C\C(=O)c2ccc3ccccc3c2)cc1 | 22 | – | – | –
CN(c1ncc(C(F)(F)F)cc1Cl)N1C(=O)c2cccc(N)c2C1=O | – | – | – | –
CC(C)C[C@@H](CNCC(=O)[C@H](C)NC(=O)c1[nH]cnc1C(=O)N[C@@H](C)CN)NC(=O)c1nc[nH]c1C(=O)N[C@@H](C)C(=O)O | 22 | – | – | –
NC(=O)c1sc2nc(-c3ccccc3)c3c(c2c1N)CCCC3 | – | 25 | – | –
Cc1ccc(C)c(NS(=O)(=O)c2ccc3c(c2)NC(=O)CCS3)c1 | – | – | – | –
O=C(NCc1cccnc1)c1cccs1 | 22 | – | – | –
CCN1C(=O)/C(=C2\SC(=S)N(NC(=O)c3cccnc3)C2=O)c2ccccc21 | – | 21 | – | –
COc1cccc(-c2cnc3c(NC=O)cc(-c4ccccc4)cn23)c1 | – | – | – | –
Cc1cccc(N2C(=O)CC(Sc3nccc(C)n3)C2=O)c1 (stereo not given) | – | – | – | –
CCCCCNC(=O)C(C1CC1)n1c(=O)c(-c2ccco2)nc2ccccc21 (stereo not given) | – | 22 | – | –
COc1ccc(C2CC(c3ccc(C)cc3)=NN2C(=O)c2ccccc2)cc1 (stereo not given) | – | – | – | –
CC1(C)NC(=O)N(CCOCCOc2ccccc2-c2ccccc2)C1=O | 28 | – | – | –
O=C(Nc1ccc(F)cc1)C1CCN(C(=O)NCc2ccccc2)CC1 | – | – | – | –
COCCNC(=O)CN(C(=O)Cn1nnc2ccccc21)c1ccc(F)c(Cl)c1 | 81 | – | – | –
CN(C)/C=C1\N=C(c2cccnc2Oc2ccc(Cl)cc2)OC1=O | – | – | – | –
CCOc1ccccc1N1CC(C(=O)NC2CCCCCC2)CC1=O (stereo not given) | – | – | – | –
N#CC1=C(S)N=C(N)C(c2nc(-c3ccccc3)cs2)C12CCCC2 (stereo not given) | – | 33 | – | –
C=CCn1c(SCC(=O)NCCCC)nc2scc(-c3ccco3)c2c1=O | – | – | – | –
CCCN(C)C[C@H]1Oc2cc(C#Cc3ccc(F)cc3)ccc2S(=O)(=O)N([C@H](C)CO)C[C@@H]1C | 22 | – | – | 14
O=C(CCc1ccccc1)N1CCCC(Nc2ccc(F)cc2)C1 (stereo not given) | 23 | – | – | –
Cc1cc2c(cc1C)C(c1ccccc1Br)CC(=O)N2 (stereo not given) | 23 | – | – | –
SMILES | UHRF1 binding | PRMT1 inh | LEDGF integ inh | MBD2 inh
CN(C)C1=NC[C@H](Cc2ccccc2)N1CCCC1CCCC1 | 23 | – | – | –
N=C(N)SCc1ccc(O)c([N+](=O)[O-])c1 | 38 | – | – | –
CN(C)C(=O)NC1c2ccccc2-c2ccccc21 | – | – | – | –
C=C1C2(C(=O)NCc3ccco3)CCC(C2)C1(C)C (stereo not given) | 21.7 | – | – | –
CCCCc1nc2ccccc2c(NC(=O)CN2CCCC2)c1CCC | – | – | – | –
COc1cc(N(CCCn2cnc3c(SC)ncnc32)CCCn2cnc3c(SC)ncnc32)cc(OC)c1OC | – | – | – | –
O=C(O)CCNc1cc(N2CCN(C(=O)c3ccco3)CC2)c2noc3c2c1C(=O)c1ccccc1-3 | – | 25 | – | –
Cc1c(NC(=O)c2ccc(Cl)nc2)cccc1-c1nc2cccnc2s1 | 22 | – | – | –
CC(=O)Nc1ccc(S(=O)(=O)NCCSc2ccccn2)cc1 | 21 | – | – | –
S=c1[nH]nc(-c2ccc3ccccc3n2)n1-c1ccc2ncccc2c1 | – | 21 | – | –
C[C@@H]1CN([C@@H](C)CO)C(=O)CCCn2nncc2CO[C@@H]1CN(C)C(=O)Nc1ccc(C(F)(F)F)cc1 | – | – | – | –
CC(=O)C(=Nc1ccccc1Cl)NNc1ccc(Cl)cc1 | – | 71 | – | –
CC(C)(C)NC(=O)C(c1ccc(C#N)cc1)n1c(=O)c(-c2ccccc2)nc2ccccc21 (stereo not given) | – | – | – | –
Cc1ccc(CNC(=O)C2CC(=O)N(C3CCCC3)C2)cc1 (stereo not given) | – | – | – | –
